PMC5540273 (PLoS ONE, 2017)

Experiments:
Details in all cases: concentration: 1 μM,replicates: in singlicate; n = 1
[1] = tested on: T1, MLK1
T1 construct: gene MAP3K9

[2] = tested on: MLK2
[3] = tested on: MLK3
[4] = tested on: MRCKA
[5] = tested on: T2, MRCKB
T2 construct: gene CDC42BPB

[6] = tested on: MST1R
[7] = tested on: T3, MST1
T3 construct: gene STK4

[8] = tested on: T4, MST2
T4 construct: gene STK3

[9] = tested on: T5, MST3
T5 construct: gene STK24

[10] = tested on: MST4
[11] = tested on: MTOR
[12] = tested on: MUSK
[13] = tested on: MYLK2
[14] = tested on: MYLK4
[15] = tested on: MYLK
[16] = tested on: MYO3A
[17] = tested on: MYO3B
[18] = tested on: T6, NDR1
T6 construct: gene STK38

[19] = tested on: NDR2
[20] = tested on: NEK10
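Further: KINOMEscan kinase panel screen.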

SMILES | %Inh [1] [%] | %Inh [2] [%] | %Inh [3] [%] | %Inh [4] [%] | %Inh [5] [%] | %Inh [6] [%] | %Inh [7] [%] | %Inh [8] [%] | %Inh [9] [%] | %Inh [10] [%] | %Inh [11] [%] | %Inh [12] [%] | %Inh [13] [%] | %Inh [14] [%] | %Inh [15] [%] | %Inh [16] [%] | %Inh [17] [%] | %Inh [18] [%] | %Inh [19] [%] | %Inh [20] [%]
COc1ccc(C[C@@H](CN)NC(=O)c2cc(Br)c(-c3ccnc4[nH]ccc34)s2)cc1.Cl.Cl [GSK1389063] | 13 | 0 | 0 | 89 | 99.4 | 40 | 0 | 34 | 0 | 54 | 17 | 20 | 52 | 98.5 | 99.6 | 10 | 0 | 96.8 | 78 | 23
CN(C)CC(O)COc1ccc(Nc2nccc(-c3cnn4nc(N5CCOCC5)ccc34)n2)cc1 (stereo not shown) [GW767488] | 0 | 18 | 18 | 0 | 3 | 16 | 0 | 0 | 0 | 46 | 6 | 0 | 38 | 46 | 48 | 33 | 0 | 49 | 0 | 80
C[C@H]1Oc2cc(cnc2N)-c2c(nn(C)c2C#N)CN(C)C(=O)c2ccc(F)cc21 | 13 | 0 | 23 | 0 | 16 | 0 | 19 | 19 | 4 | 0 | 0 | 11 | 18 | 10 | 10 | 10 | 17 | 31 | 25 | 19
NC(=O)c1cc(-c2ccccc2)cc2c(C3CCNCC3)c[nH]c12 [GSK301362] | 9 | 12 | 0 | 18 | 13 | 40 | 43 | 86 | 0 | 0 | 3 | 21 | 40 | 99 | 15 | 0 | 0 | 0 | 0 | 24
CCN(CC)CCCCNc1ncc2cc(-c3c(Cl)cccc3Cl)c(NC(=O)NC(C)(C)C)nc2n1 | 0 | 40 | 4 | 0 | 0 | 10 | 40 | 31 | 74 | 86 | 39 | 10 | 12 | 43 | 4 | 4 | 23 | 11 | 0 | 29
Nc1nc(Nc2ccccc2)cc(-c2ccc3c(N)n[nH]c3c2)n1 [GSK2225749] | 0 | 14 | 0 | 0 | 1 | 0 | 7 | 5 | 5 | 0 | 13 | 4 | 51 | 16 | 0 | 0 | 0 | 0 | 0 | 0
O=C(NCCNc1ccnc(NCc2ccc(F)cc2)n1)c1cc2ccccc2s1 [GSK1379944] | 5 | 0 | 0 | 10 | 69 | 4 | 0 | 0 | 1 | 0 | 1 | 5 | 0 | 1 | 14 | 0 | 0 | 0 | 0 | 0
Cc1n[nH]c2ccc(-c3cc(OC[C@@H](N)Cc4ccccc4)cnc3-c3ccoc3)cc12.O=C(O)C(F)(F)F.O=C(O)C(F)(F)F [GSK507358] | 0 | 0 | 0 | 28 | 15 | 33 | 2 | 33 | 17 | 65 | 1 | 6 | 25 | 15 | 14 | 80 | 28 | 14 | 16 | 5
